Many of the other results were omitted from the sample, so hits are more common in it than they were.
ROS inducer – ROS inducers in U2OS cancer cells, primary screen, cell-based, H2DCF-DA fluorescence; U2OS ROS induction; ROS induction (% of piperlongumine), % at 10 µM; 46,000 tested, 2% active; AID 624156, 2012; in the data active means ROS induction above about 79%, passing the limit was not always enough
A number is an active result; - = inactive.

SMILES	ROS inducer
CC(C)NC(=O)Nc1ccc2c(c1)CC(=O)N([C@@H](C)CO)C[C@H](C)[C@H](CN(C)Cc1ccncc1)O2	-
CCc1cc2[nH]c(C(=O)OC)cc2s1	-
O=C1O[C@@H](c2ccccc2)[C@@H](c2ccccc2)N2[C@@H](c3ccc(O)cc3)[C@]3(C(=O)Nc4ccccc43)[C@@H](C(=O)NC[C@H](O)c3ccccc3)[C@H]12	-
Cc1noc(C)c1S(=O)(=O)Nc1ccc2c(c1)CC(=O)N([C@@H](C)CO)C[C@H](C)[C@H](CN(C)S(=O)(=O)c1cn(C)cn1)O2	-
COc1ccc(CN(C)C[C@@H]2OCCCC[C@@H](C)Oc3ccc(NC(=O)Nc4ccc(F)cc4)cc3C(=O)N([C@H](C)CO)C[C@@H]2C)cc1	119
CNC[C@H]1Oc2ccc(NC(=O)Nc3cccc4ccccc34)cc2C(=O)N([C@H](C)CO)C[C@H]1C	-
Cc1nn(C)cc1CNC(=O)c1cnn2c(C(F)F)cc(C3CC3)nc12	-
Cc1cc(C)c(S(=O)(=O)NCC(=O)Nc2ccc(Br)cc2)c(C)c1	-
COCCOC(=O)N1C(=O)[C@@]2(c3cc(C#CCNC(N)=O)ccc31)[C@H](C(=O)N1CCc3cc(OC)c(OC)cc3C1)[C@H]1C(=O)O[C@H](c3ccccc3)[C@H](c3ccccc3)N1[C@@H]2c1ccccc1OCCO	-
CC(C)NC(=O)Nc1ccc2c(c1)CC(=O)N([C@@H](C)CO)C[C@H](C)[C@H](CN(C)Cc1ccccc1)O2	-
CCCCC(C(=O)O)N1C(=O)c2ccccc2C1=O (stereo unspecified)	-
COc1ccc(-c2cnc3c(c2)C(=O)N([C@H](C)CO)C[C@H](C)[C@H](CN(C)C(=O)Nc2ccc4c(c2)OCO4)O3)cc1	-
CC(C)NC(=O)N(C)C[C@@H]1Oc2ncc(-c3cccc(C(F)(F)F)c3)cc2C(=O)N([C@H](C)CO)C[C@@H]1C	-
C[C@@H]1CN([C@@H](C)CO)C(=O)c2cccc(NS(=O)(=O)c3ccc(Cl)cc3)c2O[C@@H]1CN(C)Cc1ccc(C(=O)O)cc1	-
C[C@H](CO)N1C[C@H](C)[C@H](CN(C)Cc2ccncc2)Oc2c(NC(=O)Nc3cccc4ccccc34)cccc2C1=O	-
Cc1cc(C)cc(NC(=O)CC(NCc2cccnc2)C(=O)O)c1 (stereo unspecified)	-
C[C@H](CO)N1C[C@H](C)[C@H](CN(C)S(=O)(=O)c2cn(C)cn2)Oc2ccc(NC(=O)NC3CCCCC3)cc2C1=O	-
COc1ccccc1NC(=O)C(NC(=O)c1ccccc1NC(=O)c1ccccc1)C(C)C (stereo unspecified)	97
CCCc1c(-c2ccccc2)nc2sc3c(c2c1N)CCCCC3	169
C[C@H]1CN([C@@H](C)CO)C(=O)Cc2cc(NS(=O)(=O)c3ccc(Cl)cc3)ccc2O[C@@H]1CN(C)Cc1ccc2c(c1)OCO2	-
CN1C(=O)/C(=C\c2cn(CC(=O)N3CCOCC3)c3ccccc23)C(=O)NC1=S	-
C[C@H](CO)N1C[C@H](C)[C@@H](CN(C)Cc2ccc(C(=O)O)cc2)Oc2c(NC(=O)NC3CCCCC3)cccc2C1=O	-
O=S(=O)(/N=C(\Oc1ccccc1)c1ccccc1)c1ccc(Br)cc1	-
C[C@H](CO)N1C[C@H](C)[C@H](CN(C)Cc2ccc(C(F)(F)F)cc2)Oc2ccc(NS(=O)(=O)c3ccccc3)cc2CC1=O	-
Cc1ccc(-c2cc(C(F)F)n3ncc(C(=O)NCCN4CCOCC4)c3n2)cc1	-
SMILES	ROS inducer
C/C(=N\S(=O)(=O)c1ccc(C)cc1)N1CCCN(S(=O)(=O)c2ccc(C)cc2)C1C(C)C (stereo unspecified)	-
CCOC(=O)c1sc(SC)c2c1CC(c1ccc(OC)cc1)CC2=O (stereo unspecified)	136
Cc1ccc(-n2c(C)nnc2SCC(=O)Nc2ccc(C)cc2Br)cc1	-
C[C@H](CO)N1C[C@H](C)[C@H](CN(C)C(=O)Nc2cccc3ccccc23)Oc2ncc(-c3cccc(C(F)(F)F)c3)cc2C1=O	109
Cc1cc(C(=O)Nc2cccc3c2O[C@H](CN(C)Cc2ccc(Oc4ccccc4)cc2)[C@H](C)CN([C@@H](C)CO)C3=O)n(C)n1	-
C[C@@H]1CN([C@H](C)CO)C(=O)Cc2cc(NS(=O)(=O)c3ccccc3)ccc2O[C@H]1CN(C)Cc1ccc(C(F)(F)F)cc1	216.7
C[C@H](CO)N1C[C@H](C)[C@H](CN(C)S(=O)(=O)c2ccc(Cl)cc2)Oc2c(NC(=O)C3CCOCC3)cccc2C1=O	-
O=C1O[C@@H](c2ccccc2)[C@@H](c2ccccc2)N2[C@@H](c3ccc(OCCO)cc3)[C@]3(C(=O)Nc4ccccc43)[C@@H](C(=O)NC[C@H](O)c3ccccc3)[C@H]12	103
N#Cc1c(C(F)(F)F)cc(-c2cccs2)nc1SCC(=O)c1ccccc1	747
COCCN1C(=O)/C(=C/c2cc(C)n(-c3ccncc3)c2C)C(=O)N(c2ccccc2)C1=O	-
NC(=NC(=O)c1cccc(Cn2cc(C(F)(F)F)ccc2=O)c1)c1ccc(Cl)cc1	-
CCc1cc(C(c2ccc(Cl)cc2)N2CCN(CCO)CC2)c(NC(=O)c2ccccc2)s1 (stereo unspecified)	89
COc1ccc(-c2cc(=O)c3ccccc3o2)cc1	-
O=C(CC1(O)C(=O)N(Cc2ccc(Cl)cc2)c2ccc(Cl)cc21)c1ccco1 (stereo unspecified)	-
Cc1sc(NC(=O)c2ccccc2)c(C(=O)N2CCCCC2)c1C	-
C=C[C@]1(C)C[C@H](O)[C@H]2C(=C)C(=O)O[C@@H]2[C@H]1C(=C)CO	-
C[C@@H]1CN([C@@H](C)CO)C(=O)c2cccc(NC(=O)Nc3ccccc3)c2O[C@H]1CN(C)S(=O)(=O)c1ccccc1	-
COc1ccc(C#Cc2ccc3c(c2)[C@]2(C(=O)N3)[C@H](c3ccccc3OCCO)N3[C@H](c4ccccc4)[C@H](c4ccccc4)OC(=O)[C@H]3[C@@H]2C(=O)N2CCc3cc(OC)c(OC)cc3C2)cc1	-
CCc1ccc(NC(=O)CSc2nc3ccccc3c(=O)n2CCc2ccccc2)cc1	-
CCS(=O)(=O)N1CCN(CC2CC=CCC2)CC1 (stereo unspecified)	-
CC(=O)OCC(=O)[C@@]1(O)[C@H](C)C[C@H]2[C@@H]3CCC4=CC(=O)C=C[C@]4(C)[C@@]3(F)[C@@H](O)C[C@@]21C	-
C[C@@H]1CN([C@H](C)CO)C(=O)c2cccc(NC(=O)C3CCOCC3)c2O[C@@H]1CN(C)Cc1ccc(-c2ccccc2)cc1	-
C[C@H]1CN([C@@H](C)CO)C(=O)Cc2cc(NS(=O)(=O)c3cccs3)ccc2O[C@H]1CN(C)Cc1ccc(-c2ccccc2)cc1	-
C[C@@H]1CN([C@H](C)CO)C(=O)c2cccc(NC(=O)CCCCCC(=O)Nc3ccccc3N)c2O[C@@H]1CN(C)CC1CC1	-
c1ccc(OCc2nc3c4c5c(sc4ncn3n2)CCCC5)cc1	-
C[C@H](CO)N1C[C@H](C)[C@@H](CN(C)S(=O)(=O)c2cn(C)cn2)Oc2c(NC(=O)NC3CCCCC3)cccc2C1=O	-
CCOC(=O)c1ccc(NC(=O)c2ccc(C(C)(C)C)cc2)cc1	-
C[C@@H]1CN([C@H](C)CO)C(=O)Cc2cc(NS(=O)(=O)c3ccc(Cl)cc3)ccc2O[C@@H]1CN(C)Cc1ccc(C(F)(F)F)cc1	-
